Results taken from PubChem BioAssay AID1851 (National Center for Advancing Translational Sciences (NCATS), 2009).
The campaign covered roughly 16,000 compounds. About 5,800 (36%) were called active. Not shown: some 23% with an inconclusive outcome. The list shows a part of the results. Unmarked numbers belong to inactive results. The call rests on the fitted dose curve; in most records, active means well fitted curve in the direction sought with a large enough effect; inconclusive means small, poorly fitted or top-dose-only effect, or effect the other way; inactive means no such curve, though single readings can be large or run the other way.

The molecules below were run against Cytochrome P450 2C19 (Homo sapiens) (UniProt P33261) (assay: Cytochrome panel assay with activity outcomes). Settings: recombinant CYP, pro-luciferin dealkylation, luminescence, p450-cyp2c19; series mostly up to 57.1 µM; activity, negative = inhibition: at the top concentration.
Chain of Cytochrome P450 2C19 (Homo sapiens) (P33261 whole entry, looked up): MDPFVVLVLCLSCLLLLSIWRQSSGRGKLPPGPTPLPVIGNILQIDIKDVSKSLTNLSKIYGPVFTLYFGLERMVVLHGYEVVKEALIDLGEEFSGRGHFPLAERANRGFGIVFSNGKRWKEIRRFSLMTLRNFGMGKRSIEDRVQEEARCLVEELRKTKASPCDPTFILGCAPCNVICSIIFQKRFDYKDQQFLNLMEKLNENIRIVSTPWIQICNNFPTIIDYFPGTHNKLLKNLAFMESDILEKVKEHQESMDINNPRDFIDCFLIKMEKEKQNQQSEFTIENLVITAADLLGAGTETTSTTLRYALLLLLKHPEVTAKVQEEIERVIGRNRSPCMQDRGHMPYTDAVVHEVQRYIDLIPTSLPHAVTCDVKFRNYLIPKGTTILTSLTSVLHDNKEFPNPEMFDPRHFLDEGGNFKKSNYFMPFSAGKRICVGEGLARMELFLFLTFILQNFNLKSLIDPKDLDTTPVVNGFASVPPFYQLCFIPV
On the % scale 0 is the no-effect control and ±100 the full control effect.

SMILES	activity, negative = inhibition	AC50
O=C(CCn1nc(-c2ccc(Cl)cc2)ccc1=O)NCc1ccccn1	-24.9%	
C=CCN(CC=C)C(=O)C(=O)c1cc(C)n(-c2ccc([N+](=O)[O-])cc2)c1C		0.126 µM (active)
O=C1[C@H]2O[C@@H]2[C@@H](O)[C@H]2[C@H]1CCn1c(=O)n(Cc3cc4c(cc3Cl)OCO4)c(=O)n12	14.6% [at 11.4 µM]	
Nc1ncnc2c1nc(Sc1ccc(Cl)cc1)n2[C@@H]1O[C@H]2COP(=O)(O)O[C@@H]2[C@H]1O	-24.6%	
CN(C)CCNc1nc2c(c(=O)n(C)c(=O)n2C)n1C	-4.31% [at 11.4 µM]	
Cn1c(=O)c2[nH]c(SCCN3CCOCC3)nc2n(C)c1=S	-14.1% [at 11.4 µM]	
COc1cc(/C=C(/NC(=O)c2ccccc2Cl)C(=O)O)cc(OC)c1OC	-19.5%	
O=C(CSc1nc2ccccc2o1)N1c2ccccc2Sc2ccc(Cl)cc21		2.51 µM (active)
CCNC(=O)C/C(C)=N/NC(=O)C12CC3CC(CC(C3)C1)C2	-11.2%	
CN(C)c1ccc(-c2cncnc2NCCc2cnc[nH]2)cc1		0.0794 µM (active)
CN(C)S(=O)(=O)Nc1ccccn1	-1.75% [at 11.4 µM]	
COC(=O)N1CCC2(CC1)CN(c1ccc(-c3ccccc3)cc1)C2	-11.4%	
FC(F)(F)c1ccccc1-n1ccnc1	-21.1%	
N#C/C(=C\c1ccc(O)c(O)c1)C(=O)c1ccc(O)c(O)c1	0.35%	
Cc1ccc(Nc2ccc(-n3ccnc3)nn2)cc1C		0.0501 µM (active)
O=C(Nc1cccn(Cc2ccc(F)cc2)c1=O)NC1CCCCC1		10 µM (active)
O=C(C1CCN(S(=O)(=O)N2CCOCC2)CC1)N1CCN(c2ccccc2)CC1		25.1 µM (active)
CCn1c2ccccc2c2cc(NC(=O)C(C)Oc3ccc(OC)cc3)ccc21 (stereo not given)		0.398 µM (active)
CCC(=O)Nc1nnc(C(C)(C)C)s1	-3.89%	
CCOc1ccc(C(=O)CCC(=O)O)cc1	-28.2%	

SMILES	activity, negative = inhibition	AC50
O=C1C(=O)c2ccccc2C(O)=C1C(C1=C(O)c2ccccc2C(=O)C1=O)c1ccc(Cl)cc1		3.98 µM (active)
O=S(=O)(c1ccccc1)c1cnc(-c2cccnc2)nc1-c1ccc(Cl)cc1Cl		5.01 µM (active)
O=C(Nc1cccc(-c2nc3ccccc3s2)c1)c1ccc2c(c1)OCO2		7.08 µM (active)
CCN(CC)C(=O)CCNS(=O)(=O)c1ccc(C)cc1		5.01 µM (active)
Cc1cc(C(=O)CSc2nnc(-c3ccccc3)o2)c(C)n1CC1COc2ccccc2O1 (stereo not given)		1.12 µM (active)
NS(=O)(=O)c1ccc(NCc2cnc3ccccc3n2)cc1	20.6% [at 11.4 µM]	
COC(=O)[C@@]1(Cc2ccc(OC)cc2)[C@H]2c3cc(C(=O)N4CCCC4)n(CCc4c[nH]c5cc(F)ccc45)c3C[C@H]2CN1C(=O)c1ccccc1		3.98 µM (active)
Cc1cnc(CNc2nc(-c3ccoc3)nc3ccccc23)cn1	-27.9%	
CCNC(=O)C1CC(=O)OC12CCCCC2 (stereo not given)	-10.2%	
Cc1ccc2c(C)nc(Nc3nc(CSc4nc5ccccc5[nH]4)cc(=O)[nH]3)nc2c1		7.08 µM (active)
Cc1cc(NC(=O)C2CCCCC2)nc2c1c(=O)oc1ccccc12		8.91 µM (active)
CN(Cc1ccco1)c1ncncc1-c1ccc2c(c1)OCO2		0.126 µM (active)
O=C(c1cccc(F)c1)N1CCC2(CC1)CN(C(c1ccccc1)c1ccccc1)C2	18.4%	
CCCCC(=O)NC(=S)Nc1cccc(NC(=O)CC)c1		10 µM (active)
CCN(CC)CCN1C(=O)C(=O)/C(=C(/O)c2ccc(OC)cc2)C1c1cccs1 (stereo not given)		14.1 µM (active)
OC[C@@H]1O[C@H](n2cnc3c(/C=C(\O)c4ccccc4)ncnc32)[C@H](O)[C@@H]1O	34% [at 11.4 µM]	
CC(=O)OC[C@@H]1O[C@H](CCO/N=C(\C)CCN2CCCc3nc(C)c(C)cc32)C=C[C@@H]1OC(C)=O	38.8% [at 11.4 µM]	
COC(=O)Nc1nc2ccc(C(=O)c3ccccc3)cc2[nH]1	-36.1% [at 25.6 µM]	
CN1CCN(NC(=O)c2ccccc2F)CC1	2.59%	
CNC[C@@H](SC)c1ccc(O)c(O)c1	-19% [at 11.4 µM]	

SMILES	activity, negative = inhibition	AC50
CN1CCN(c2ccc([N+](=O)[O-])cc2S(=O)(=O)N2CCOCC2)CC1	6.03%	
CCc1ccccc1NC(=S)NCc1ccc2c(c1)OCO2		1.26 µM (active)
CCNc1ncc2nc(-c3cn(C)c4ccccc34)c(=O)n(Cc3cccc(OC)c3)c2n1	-30.7%	
COc1ccc(NC(=O)N2CCCC3(CCN(S(=O)(=O)c4ccccc4)CC3)C2)cc1	-9.43%	
O=C1c2cccnc2C(=O)N1Cc1ccc(F)cc1		8.91 µM (active)
COC(=O)N1CCC2(CCN(C(=O)Nc3ccc(OC)cc3)CC2)CC1	-1.54%	
CCN(CC)C(=O)c1cc2cc([N+](=O)[O-])ccc2s1		15.8 µM (active)
COC(=O)CSc1nnc(CNc2ccc(Cl)cc2)n1-c1ccccc1		5.01 µM (active)
COc1cccc(Nc2ncc3nc(-c4ccc(F)cc4)c(=O)n(CCC#N)c3n2)c1	-41.5%	
O=C(O)C(Sc1ccc(Cl)cc1)Sc1ccc(Cl)cc1		0.1 µM (active)
CC(=O)OC[C@@H]1O[C@H](C/C=N\O[C@@H](C)c2cc(-c3c(C)cc(C)cc3C)no2)C=C[C@@H]1OC(C)=O	-35.1% [at 11.4 µM]	
Cc1cc(C)nc(NC(=O)/C=C/c2ccc(Cl)cc2Cl)c1		15.8 µM (active)
Cc1ccc(S(=O)(=O)N=Nc2c(O)[nH]c3cc(O)c(C(=O)O)cc23)cc1	38.4% [at 11.4 µM]	
CC(C)NCCCOc1ccc(Cl)cc1Br		8.91 µM (active)
O=C(O)/C=C/C(=O)Nc1ccccc1-c1ccccc1	-18.3%	
CN(C)CCCNC(=O)c1cc2c3ccccc3n(C)c2s1	-26.7%	
c1ccc(CSc2nnc(-c3sccc3-n3cccc3)o2)cc1		2 µM (active)
CCOc1[nH]n(-c2ccccc2)c(=O)c1C=Nc1ccc(Cl)cc1		8.91 µM (active)
Cc1cccc2sc(NC(=O)C3c4ccccc4Oc4ccccc43)nc12		2.51 µM (active)
Cc1ccc(C(=O)NNC(=O)CSc2nnc3c(n2)[nH]c2ccc(F)cc23)cc1	-27.4%	
